In PubChem BioAssay AID2100 (National Center for Advancing Translational Sciences (NCATS), 2009):
Among all 300,000 compounds or so, about 1,200 (0.4%) were called active. Not shown: some 3% with an inconclusive outcome. The entries come from a sample that favours actives as a whole. Unmarked numbers belong to inactive results. Calls follow the shape of the dose curve; as a rule, active = well fitted inhibition curve with a large enough effect; inconclusive = small, poorly fitted or top-dose-only effect, or another doubt; inactive = no such curve, though single readings can be large or run the other way.

target: Lysosomal alpha-glucosidase (Homo sapiens) (UniProt P10253); assay: qHTS Assay for Inhibitors and Activators of Human alpha-Glucosidase Cleavage of Glycogen; conditions: recombinant GAA, glycogen substrate, Amplex Red glucose oxidase fluorescence; series mostly up to 76.3 µM; activity change, negative = inhibition: at the top concentration;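 also: the screen sought inhibitors and activators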;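 as to activity change, negative = inhibition: 0% = full enzyme reaction and -100% = no-enzyme basal signal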
In short: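 Recombinant human alpha-glucosidase (4 nM final) hydrolysed bovine liver glycogen (30 ug) for 40 min at 37 C in pH 5.0 citrate/phosphate with 0.01% Tween-20. Released glucose detected by glucose oxidase/Amplex Red, Ex 573/Em 610 nm. Compounds up to 77 uM; AC50 from Hill fits.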
Potency is read from the fitted curve at half-maximal effect.

Compared with `CC(=O)C1(C)N(O)C(C)(C)C(c2cccs2)=[N+]1[O-]` (centres undefined), `CC(=O)Oc1cccc(N2C(=O)C3CC=C(Cl)CC3C2=O)c1` (centres undefined) is higher in “activity change, negative = inhibition” value: 1.27% [at 76.4 µM] for the first, 5.61% [at 76.4 µM] for the second.

Going from `NS(=O)(=O)c1ccc(Nc2nc(-c3ccccc3)cs2)cc1` to `CC(=O)Nc1ccc(S(=O)(=O)NNC(=O)CCc2ccccc2)cc1`, the “activity change, negative = inhibition” value falls from 15.4% [at 76.4 µM] to -0.0961% [at 76.4 µM].

Compared with `COc1ccc(-c2csc(Cc3nc(O)cs3)n2)cc1`, `COc1ccc(C)cc1Nc1nc(-c2c(C)[nH]c3ccccc23)cs1` is higher in “activity change, negative = inhibition” value: -14.2% [at 76.4 µM] for the first, 9.48% [at 76.4 µM] for the second.

First: O=C(CSC1=Nc2ccccc2C2=NC(CC(=O)NCc3ccco3)C(=O)N12)NCc1ccco1 (centres undefined)
Second: CCC(C)NC(=O)CSC1=Nc2ccccc2C2=NC(CCC(=O)NCc3ccco3)C(=O)N12 (centres undefined)
The “activity change, negative = inhibition” value of the first is lower: -6.09% [at 76.4 µM] for the first, 2.88% [at 76.4 µM] for the second.

Going from `O=C(Cc1c(Cl)cccc1Cl)NC1CC1` to `COC(=O)c1sccc1NC(=O)CCC1CCCC1`, the “activity change, negative = inhibition” value falls from 1.8% [at 76.4 µM] to 0.821% [at 76.4 µM].

First: COc1cc(OC)nc(NC(=O)CCl)n1
Second: CCN(CC)c1ccc([N+](=O)[O-])cc1C(=O)O
The “activity change, negative = inhibition” value of the first is lower: -2.2% [at 76.4 µM] for the first, 11.9% [at 76.4 µM] for the second.

First: COC(=O)c1sccc1NC(=S)Nc1ccc(C)cc1
Second: COc1cc2ccccc2cc1C(=O)Nc1ccc(N2CCOCC2)cc1
The “activity change, negative = inhibition” value of the first is lower: -7.72% [at 76.4 µM] for the first, 4.76% [at 76.4 µM] for the second.

Going from `CCCC(=O)Nc1c(O)c2ccccc2[nH]c1=O` to `O=C(O)c1[nH]c2ccccc2c1C(c1cccc(O)c1)c1c(C(=O)O)[nH]c2ccccc12`, the “activity change, negative = inhibition” value rises from -14.1% [at 76.4 µM] to -1.4% [at 76.4 µM].

Going from `c1cnn(-c2cc(N3CCOCC3)ncn2)c1` to `O=C(CNC(=O)C1COc2ccccc2O1)N/N=C/c1cc(Br)c(O)c(Br)c1` (centres undefined), the “activity change, negative = inhibition” value rises from 0.521% [at 76.4 µM] to 1.03% [at 76.4 µM].

Compared with `Cc1c(C)c(C)c2[nH]c(=S)[nH]c2c1C`, `OCCN(Cc1ccccc1)Cc1ccc(Cl)cc1` is higher in “activity change, negative = inhibition” value: 4.09% [at 76.4 µM] for the first, 7.32% [at 76.4 µM] for the second.

In the case of `O=C(CCc1ccccc1)NNC(=O)c1ccc(Br)cc1`, the “activity change, negative = inhibition” value is reported as 10.6% [at 76.4 µM].

In the case of `C/C(=N\O)C1(C)N(O)C(C)(C)C(c2ccc(Br)cc2)=[N+]1[O-]` (centres undefined), the Potency is reported as 6.26 µM (active).
`COc1ccc(OC)c(Nc2nc(-c3ccc(O)c(O)c3)cs2)c1` was tested, and the Potency was 28.2 µM (active).
For `COc1ccc(-c2csc(Nc3ccc(O)cc3)n2)cc1`, the Potency was 11.2 µM (active).
`CC(C)C1N=C2c3ccccc3N=C(SCC(=O)c3ccc(O)c(O)c3)N2C1=O` (centres undefined) was tested, and the Potency was 12.5 µM (active).
`O=C(CCl)NNc1cccc(Cl)n1` was tested, and the Potency was 20 µM (active).
`CCOC(=O)C(=CNNc1ccsc1C(=O)OC)C(=O)OCC` was tested, and the Potency was 14 µM (active).
For `CCCS(=O)(=O)Nc1c(C(=O)O)[nH]c2ccccc12`, the Potency was 3.55 µM (active).
In the case of `O=C(Nc1cc(N2CCOCC2)ncn1)NC1(C(F)(F)F)Oc2ccc(Cl)cc2O1` (centres undefined), the Potency is reported as 11.1 µM (active).
With `Cc1c(CC(=O)N2CCN(C(=O)C3COc4ccccc4O3)CC2)c(=O)oc2c(O)c(O)ccc12` (centres undefined) the Potency was 6.31 µM (active).
For `O=c1[nH]c(=S)[nH]c2[nH]c(=S)[nH]c12`, the Potency was 39.8 µM (active).
With `O=[N+]([O-])c1ccc(N(CCO)Cc2ccccc2)c([N+](=O)[O-])c1` the Potency was 10 µM (active).
For `CC(=O)Oc1cccc(N2C(=O)CC(Nc3ccc(N4CCOCC4)cc3)C2=O)c1` (centres undefined), the Potency was 35.5 µM (active).
In the case of `Cc1cccc2nc(-c3ccc(Cl)s3)c(Nc3ccc4c(c3)OCCO4)n12`, the Potency is reported as 7.94 µM (active).
With `O=C(CCc1ccccc1)NNc1ccc(F)cc1` the Potency was 20 µM (active).

Going from `Cc1nnc(NCc2ccccc2)c2c1nnn2Cc1ccc(F)cc1` to `Cc1ccc(Cl)cc1NC(=O)/C(C#N)=C\c1cn(Cc2ccc(F)cc2)c2ccccc12`, the “activity change, negative = inhibition” value rises from -8.32% to 6.62%.

Going from `COc1cccc(CC(=O)Nc2nc(-c3ccc(OC)c(OC)c3)cs2)c1` to `COc1cccc(NC(=O)CN2C(=O)c3ccccc3Sc3ncccc32)c1`, the “activity change, negative = inhibition” value falls from -2.53% to -11.9%.

Compared with `Cc1cccc(C(=O)NCCc2nc3ccccc3n2Cc2ccccc2Cl)c1`, `COc1ccccc1C(=O)NCCn1cc(SCc2ccccc2Cl)c2ccccc21` is higher in “activity change, negative = inhibition” value: -12% for the first, 2.94% for the second.

Going from `CC(C)S(=O)(=O)c1oc(-c2ccc(F)cc2)nc1S(=O)(=O)c1ccc(F)cc1` to `O=C(c1ccc(C(F)(F)F)cc1)N1CCC(c2nc(-c3ccc(S(=O)(=O)N4CCCC4)cc3)no2)CC1`, the “activity change, negative = inhibition” value falls from -4.7% to -13.7%.

First: COc1ccccc1C(=O)Nc1c(C(=O)N(C)Cc2ccccc2)sc2nc(C)c(Cl)c(C)c12
Second: CCOC(=O)c1oc2ccc(S(=O)(=O)n3nc(-c4ccccc4OC)cc3N)cc2c1C
The “activity change, negative = inhibition” value of the first is lower: -19.2% for the first, 1.61% for the second.

First: COc1cc(Cl)c(NC(=O)CC(C)S(=O)(=O)c2cc3c(cc2C)NC(=O)CO3)c(OC)c1 (centres undefined)
Second: CCc1cccc(NC(=O)CN(C)S(=O)(=O)c2ccc3[nH]c4c(c3c2)CCCC4)c1
The “activity change, negative = inhibition” value of the first is lower: -5.92% for the first, 4.13% for the second.

First: CC(NC(=O)CCc1cn(Cc2ccccc2Cl)c2ccccc12)c1ccccc1 (centres undefined)
Second: COc1ccccc1CNC(=O)CCn1c(=O)c2ccccc2n(CC(=O)Nc2cccc(Cl)c2)c1=O
The “activity change, negative = inhibition” value of the first is higher: -9.52% for the first, -11.3% for the second.

Going from `Cc1ccc(CSc2nc3cccnc3n2Cc2ccc(C(=O)NC3CC3)cc2)cc1` to `CCCn1c2ccccc2c2cnn(CC(=O)NCC3CCN(Cc4ccc(C)cc4)CC3)c(=O)c21`, the “activity change, negative = inhibition” value rises from -6.11% to -3.9%.

Going from `O=S(=O)(c1ccc(Cl)cc1)c1nnn2c1nc(NC1CCCC1)c1sccc12` to `O=S(=O)(c1ccc(Br)cc1)c1nnn2c1nc(N1CCOCC1)c1sccc12`, the “activity change, negative = inhibition” value rises from -2.29% to 17.4%.

First: Cc1c(Cl)cccc1NC(=O)C1CCCN(C(=O)c2cnn(-c3ccccc3)c2-n2cccc2)C1 (centres undefined)
Second: CN(C(=O)CSc1nc2ccc(NC(=O)COc3ccccc3)cc2s1)c1ccccc1
The “activity change, negative = inhibition” value of the first is lower: -16.3% for the first, -5.51% for the second.

Compared with `O=C(CN1C(=O)COc2ccc(Cl)cc21)Nc1ccc(N2CCOCC2)cc1`, `Oc1ccccc1-c1nc2ccc(Cl)cn2c1Nc1ccc2c(c1)OCCO2` is higher in “activity change, negative = inhibition” value: -8.28% for the first, 8.37% for the second.

First: CCC(=O)N1CCc2cc(S(=O)(=O)NC(CC(C)C)C(=O)NCCc3cccc(C)c3)ccc21 (centres undefined)
Second: O=S(=O)(NCCc1nnc2ccc(SCc3ccc(Cl)cc3Cl)nn12)c1ccccc1
The “activity change, negative = inhibition” value of the first is higher: -7.4% for the first, -7.52% for the second.

First: Cc1c(C)c2ccc(OCC(=O)N3CCC(C(=O)O)CC3)c(C)c2oc1=O
Second: Cc1ccsc1CN(C(=O)c1oc2ccc(Br)cc2c1C)C1CCS(=O)(=O)C1 (centres undefined)
The “activity change, negative = inhibition” value of the first is higher: 7.97% for the first, 4.76% for the second.

First: CCOc1ccc(N2CC(C)Cn3c2nc2c3c(=O)n(Cc3c(F)cccc3Cl)c(=O)n2C)cc1 (centres undefined)
Second: CCN(C(=O)CSc1nnc(C)n2c1cc1occc12)c1ccccc1
The “activity change, negative = inhibition” value of the first is higher: 8.54% for the first, -18.8% for the second.

`Cc1ccc(Nc2c(-c3ccc(C)s3)nc3ccccn23)cc1` was tested, and the “activity change, negative = inhibition” value was -17.9%.
